Assay results from PubChem BioAssay (NCI).
This is part of a sample that, as a whole, favours compounds with a hit. Of some 83,000 tested, about 20% had one in any assay.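 Testing used 96-well plates and a 48-hour single-concentration exposure. Example: -40 means 40% of the starting cells died.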 Unmarked numbers belong to inactive results. Calls of active or inactive are those of the source. How the source made its calls: active means growth percent below 10; inactive means the rest.

Columns and labels:
Assay in all cases: NCI-60 one-dose screen, 48 h (100 = growth as untreated, 0 = no growth, -100 = all killed)
Conditions in all cases: 10 µM unless noted
SK-MEL-2 melanoma = test system: SK-MEL-2 melanoma
EKVX NSCLC = test system: EKVX NSCLC
SN12C renal = test system: SN12C renal
UO-31 renal = test system: UO-31 renal
TK-10 renal = test system: TK-10 renal
ACHN renal = test system: ACHN renal
CAKI-1 renal = test system: CAKI-1 renal
A498 renal = test system: A498 renal
CCRF-CEM leukemia = test system: CCRF-CEM leukemia
MOLT-4 leukemia = test system: MOLT-4 leukemia
SR leukemia = test system: SR leukemia
RPMI-8226 leukemia = test system: RPMI-8226 leukemia
OVCAR-8 ovarian = test system: OVCAR-8 ovarian
OVCAR-5 ovarian = test system: OVCAR-5 ovarian
OVCAR-4 ovarian = test system: OVCAR-4 ovarian
SK-OV-3 ovarian = test system: SK-OV-3 ovarian
IGROV1 ovarian = test system: IGROV1 ovarian
OVCAR-3 ovarian = test system: OVCAR-3 ovarian
HS 578T breast = test system: HS 578T breast
NCI/ADR-RES ovarian = test system: NCI/ADR-RES ovarian

| Compound | growth (SK-MEL-2 melanoma) | growth (EKVX NSCLC) | growth (SN12C renal) | growth (UO-31 renal) | growth (TK-10 renal) | growth (ACHN renal) | growth (CAKI-1 renal) | growth (A498 renal) | growth (CCRF-CEM leukemia) | growth (MOLT-4 leukemia) | growth (SR leukemia) | growth (RPMI-8226 leukemia) | growth (OVCAR-8 ovarian) | growth (OVCAR-5 ovarian) | growth (OVCAR-4 ovarian) | growth (SK-OV-3 ovarian) | growth (IGROV1 ovarian) | growth (OVCAR-3 ovarian) | growth (HS 578T breast) | growth (NCI/ADR-RES ovarian) |
| --- | --- | --- | --- | --- | --- | --- | --- | --- | --- | --- | --- | --- | --- | --- | --- | --- | --- | --- | --- | --- |
| Oc1ccc(/C=C/c2ccc(O)cc2)cc1 | 90.8% | 76.5% | 62.5% | 21.5% | 61.1% | 11% | 78.7% | 77.5% | 4.33% (active) | 74.9% | 47.7% | 12.8% | 35.7% | 135% | 12% | 99.7% | 43.9% | 47.7% | 61.3% | 20.3% |
| COc1ccc(/C=C/C(=O)c2cc3c(N)c(C(=O)Nc4cccc(Cl)c4C)sc3nc2C)cc1 | 51.6% | 44.5% | 4.97% (active) | 22.9% | 28.7% | 17.7% | 13.2% | 4.47% (active) | 10.9% | 19% | 16.2% | -11.8% (active) | -8.6% (active) | 27.6% | 37% | 23.8% | 21.9% | 8.05% (active) | 6.35% (active) | -25.5% (active) |
| O=C(Nc1ccc(Br)cc1)C1=NCCCCN1 | 103% | 86.1% | 94.7% | 67.6% | 93.4% | 64.1% | 52.4% | 95.7% | 84.5% | 96.5% | 107% | 94.3% | 74.8% | 84.6% | 96.5% | 96.1% | 87.5% | 103% | 97.1% | 82.5% |
| O=C(Nc1ccc(Cl)cc1)Oc1c(Cl)c(Cl)c(Cl)c(Cl)c1Cl | 95.7% | 80.6% | 97.6% | 78.5% | 115% | 87.9% | 86.1% | 74.6% | 92.1% | 95.6% | 93.6% | 90.5% | 99.9% | 94.6% | 88.6% | 90% | 85.9% | – | 87.8% | – |
| Cn1cc(-c2csc(-c3c[nH]c4ccc(F)cc34)n2)c2ccnc(Cl)c21 | 104% | 65.6% | 73.6% | 53% | 69.8% | 51% | 69.8% | 42.5% | 50.5% | 64.9% | 44.4% | 52.9% | 80.5% | 127% | 47.2% | 74.3% | 70.5% | – | 74.3% | 71.4% |
| CN(Cc1ccccc1)c1nc(Cl)c(C2CC(c3ccccc3)=NN2c2ccccc2)s1 (stereo not given) | 78.5% | 85.3% | 103% | 81.5% | 115% | 102% | 68.7% | 105% | 94.3% | 97.1% | 90.8% | 84.8% | 91.5% | 104% | 88.5% | 85.3% | 97.2% | – | 103% | 98.1% |
| C#CCO[C@H]1CC(CC#C)(CC#C)C(=O)[C@@H]2[C@H]1[C@H]1C[C@@H]3[C@@]4(C)CCC[C@@](C)(C(=O)OC)[C@@H]4CC[C@@]23C=C1C(C)C | 97.9% | 94.7% | 94.1% | -34.5% (active) | 99.2% | 72.7% | 41% | 85.7% | -41.5% (active) | 76.7% | -4.27% (active) | 54.2% | 58.4% | 92.3% | 85.2% | 95.8% | -64.2% (active) | 71.7% | 94.2% | 78.5% |
| O=C1/C=C/[C@@H](O)[C@@H]2C[C@@H](O)C[C@H]2/C=C/CCC[C@@H](O)CCO1 | 122% | 82% | 106% | 108% | 115% | 104% | 83.7% | 66.7% | 116% | 106% | 101% | 126% | 66.6% | 113% | 85.4% | 90.3% | 108% | 106% | 41.9% | 89.2% |
| O=C(O)c1ccc(-c2ccc(/C=N/Nc3nc(Nc4ccccc4)nc(N4CCCCC4)n3)o2)cc1 | 68.5% | 78.8% | 66.8% | 44.4% | 41.8% | 73.3% | -5.95% (active) | 72.8% | 62.8% | 79.9% | 65.5% | 43.7% | 48.7% | 94.9% | 77.1% | 92% | 45.2% | – | 40.7% | 57.7% |
| CCn1cc(CNc2ccc(C(=O)Nc3cc4cc(OC)c(OC)cc4c(C)n3)cc2)cn1 | 38.7% | 60.5% | 79.3% | 19.8% | 52.7% | 60.8% | 69% | 73.8% | 17.5% | 35.2% | 12.2% | 34.7% | 28% | 93.1% | 46.5% | 56.8% | 73% | 54.8% | 70.3% | 35.5% |
| COc1cc(OC)c2sc(-c3ccc(-n4cncc4-c4cc(OC)c(OC)c(OC)c4)cc3)nc2c1 | 55.4% | 58.7% | 68.7% | 41% | 66.1% | 70.2% | 24.3% | 48.5% | 56.6% | 32.1% | 17.3% | 27.3% | 76.1% | 81.3% | 50.2% | 88.8% | 63.9% | 35.1% | 62.2% | 60.6% |
| O=S1(=O)C=C(c2ccccc2)C(c2ccccc2)=C1 | 52.1% | 90.1% | 12.8% | -6.37% (active) | -37.1% (active) | -47.4% (active) | -15.6% (active) | 79.5% | 2.77% (active) | 1.8% (active) | -3.82% (active) | 4.61% (active) | 6.07% (active) | 85.1% | 27.6% | 88.8% | 11.7% | -86% (active) | -5.2% (active) | 8.7% (active) |
| COCCn1cc(-c2csc(-c3c[nH]c4ccc(Br)cc34)n2)c2cccnc21 | 35.9% | 36.9% | 51.2% | 27.8% | 36.6% | 27.2% | 49.4% | 26.7% | 14% | 8.87% (active) | 17% | 22.2% | 21.8% | 55.5% | 31.2% | 47.1% | 42.3% | 39% | 44.5% | 10.8% |
| CCc1ccc(CCC(=O)Nc2ncc(Cc3cc(Cl)ccc3Cl)s2)o1 | 45.5% | 42.9% | 31.9% | 33.4% | 51% | 33.9% | 23.9% | -0.625% (active) | 10.4% | 14.7% | 15.3% | 12.3% | 19.2% | 24.5% | 50.3% | 34% | 23.5% | -2.36% (active) | 7.65% (active) | -3.44% (active) |
| CC1(C)N=C(N)N=C(N)N1c1ccc(CCCCc2ccccc2)c(Cl)c1 | 4.71% (active) | 53% | 11% | 49.5% | 15.9% | 18.8% | 14.1% | 54.5% | 13.2% | 1.8% (active) | -8.35% (active) | 4.29% (active) | 26.1% | 28.5% | 20.6% | 38.1% | -24.4% (active) | -10.6% (active) | 36.4% | 54.8% |
| Cc1c2ccncc2c(C)c2c1c1cc(CO)ccc1n2C | -7.55% (active) | 1.54% (active) | 6.64% (active) | 3.77% (active) | -21.4% (active) | 0.85% (active) | 8.35% (active) | -81.7% (active) | 8.76% (active) | 6.68% (active) | -4.24% (active) | -17.1% (active) | 6.79% (active) | -15.8% (active) | -3.73% (active) | -2.65% (active) | -8.24% (active) | -24.2% (active) | 24.3% | 4.56% (active) |
